# Source: PubChem BioAssay (NCATS)
# Inconclusive results are not listed. Active and inactive are the calls of the source. Calls come from the whole dose curve; as a rule, active = well fitted inhibition curve with a large enough effect; inconclusive = small, poorly fitted or top-dose-only effect; inactive = flat fitted curve, though single readings scatter.
# Test system: CRL-7250
# Assay: qHTS assay to identify novel small-molecules to repurpose for Merkel cell carcinoma treatment (AID 1296009); note: nearly all actives have a fitted effect of over 60% in size
# Conditions: MCC and control cell lines, CellTiter-Glo viability, 72 h; series mostly up to 92 µM; activity change, negative = cytotoxicity: at the top concentration
# Outline: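 Viability readout: ATP luminescence (CellTiter-Glo) after 72 hr drug exposure at 37 degree celsius. Dose-response format was 8 points for NPC and 11 points for MIPE; data normalized to in-plate controls.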
row,Structure (SMILES),outcome
1,CC(c1ncncc1F)C(O)(Cn1cncn1)c1ccc(F)cc1F (configuration not stated),inactive
2,COc1cc([C@@H](O[C@@H]2O[C@H](CO)[C@@H](O)[C@H](O)[C@H]2O)[C@@H]2CO[C@H](c3ccc(O)c(OC)c3)[C@H]2CO)ccc1O,inactive [at 17.4 µM]
3,C/C=C(\C)C(=O)OC[C@H]1O[C@@H](O[C@H]2[C@@H](O[C@H]3O[C@H](CO)[C@@H](O)[C@H](O)[C@H]3O[C@@H]3O[C@H](CO)[C@@H](O)[C@H](O)[C@H]3O)O[C@H](COC(=O)/C(C)=C/C)[C@@H](O)[C@@H]2O)[C@H](O)[C@@H](O)[C@@H]1O,inactive [at 9.27 µM]
4,COC(=O)[C@@]1(O)C=CC[C@@H]2[C@@]3(C)C[C@@H](c4ccoc4)OC(=O)[C@H]3CC[C@]21C,inactive
5,CC1(C(=O)O)CCCC2(C)C3CCC4CC3(CCC12)CC4C(=O)O (configuration not stated),inactive
6,C/C=C(\C)C(=O)OC1C2(O)CC3=C4CC(=O)OC(c5ccoc5)C4(C)CCC3C(C)(C2=O)C(C(OC(C)=O)C(=O)OC)C1(C)C (configuration not stated),inactive [at 17.4 µM]
7,CC1(C)CC[C@]2(C(=O)O)CC[C@]3(C)C(=CCC4[C@@]5(C)CC[C@H](O[C@H]6O[C@H](C(=O)O)[C@@H](O)[C@H](O[C@@H]7O[C@H](CO)[C@H](O)[C@H](O)[C@H]7O)[C@H]6O)C(C)(C)C5CC[C@]43C)[C@@H]2C1 (some centres not stated),inactive [at 9.27 µM]
8,CC1(C=O)CCCC2(C)C1CCC13CC(CO)C(CCC12)C3 (configuration not stated),inactive
9,COc1c2c(c(C)c3c1C(=O)OC3)OC1(C)CC(O)C34OC(OC)(CC(OC(C)=O)C3(C)C1C2)OC4(C)C (configuration not stated),inactive [at 17.4 µM]
10,COc1cc(O)c2c(c1)C1(OC2=O)C(C)=CC(=O)C1O (configuration not stated),inactive
11,O=C(/C=C/N1C[C@@H]2C[C@@H]1CN2c1ccccn1)c1ccccc1O,inactive
12,COCCN(C)Cc1ccc2nc3sc(C(=O)N(C)C4CCCCC4)cn3c2c1,inactive
13,CC1=C2C[C@H]3O[C@@]3(C)CCC3O[C@@]3(C)C[C@@]2(O)OC1=O (some centres not stated),inactive
14,COc1cc(O)cc(C)c1C(=O)OC1C(CO)OC(n2ccc(=O)[nH]c2=O)C1OC(C)=O (configuration not stated),inactive [at 17.4 µM]
15,CO[C@@]12CC3[C@@H]([C@@H](O)[C@@H](OC(C)=O)C4[C@](C)(COC(C)=O)CCC[C@]34C)[C@@H](C)C1=CC(=O)O2 (some centres not stated),inactive [at 17.4 µM]
16,CC(=O)OC1C(O)C(C)=C(CCC(C)CC(=O)O)C2(C)CCCC(C)(C)C12 (configuration not stated),inactive

row,Structure (SMILES),outcome
1,CC(O)C/C=C/C=C/C(=O)OC1C=C2COC(=O)C2(O)C2(C)CCCC(C)(C)C12 (configuration not stated),inactive
2,C=C[C@H]1[C@H](O[C@@H]2O[C@H](CO)[C@@H](O)[C@H](O)[C@H]2O)OC=C2C(=O)N3Cc4c([nH]c5ccccc5c4=O)[C@@H]3C[C@H]21,inactive [at 17.4 µM]
3,COc1c(OC2OC(CO)C(O)C(O)C2O)ccc(O)c1C(=O)OCc1ccccc1O[C@@H]1O[C@H](CO)[C@@H](O)[C@H](O)[C@H]1O (some centres not stated),inactive [at 17.4 µM]
4,CC1=C(C)C(=O)OC(C(C)C2C(O)CC3C4C5OC5C5(O)CC(OC6OC(CO)C(O)C(O)C6O)CC(O)C5(C)C4CCC32C)C1 (configuration not stated),inactive [at 17.4 µM]
5,C=C1CC/C=C(/CO)C(=O)C[C@@H]2[C@@H]1C[C@@]2(C)COC(C)=O,inactive
6,O=C(NCCCN1CCC2(CC1)OCc1ccccc12)[C@H]1CCCN1Cc1ccccc1,inactive
7,C[C@H]1CC[C@@H]2N(C1)C[C@@H]1[C@H]([C@@H](O)[C@H](O)[C@]3(O)[C@H]1C[C@@]14OC5(O)[C@@H](C[C@@H](O)[C@@H]31)[C@]4(C)CC[C@@H]5O)[C@]2(C)O,inactive [at 17.4 µM]
8,COc1cc2c(cc1OC)CN(C(=O)[C@@H](NCc1ccncc1)C(C)(C)C)CC2,inactive
9,Cc1ccnn1-c1ccc(C(=O)N2CCN(S(=O)(=O)c3ccc(Cl)c(C(F)(F)F)c3)CC2)cc1,inactive
10,CC1(C)CC[C@]2(C(=O)O)CC[C@]3(C)C(=CCC4[C@@]5(C)C[C@@H](O)[C@H](O)C(C)(C)C5CC[C@]43C)C2C1 (some centres not stated),inactive [at 17.4 µM]
11,C=C1CCC2C(C)(C(=O)O)CCCC2(C)C1CCC1=CCOC1=O (configuration not stated),inactive
12,COc1c(C(C)C)c(O)c(O)c2c1C(OC)[C@H]1OC(=O)[C@@]23CCCC(C)(C)[C@H]13 (some centres not stated),inactive
13,CN1CCc2cc3c(cc2C(=O)Cc2cc4c(cc2C1)OCO4)OCO3,inactive
14,C/C=C/CCC1Cc2cc(O)c(CCCC)c(O)c2C(=O)O1 (configuration not stated),inactive
15,CON(C)C(=O)[C@H](O)[C@H](Cc1ccccc1)NC(=O)c1cc2cc(Cl)ccc2[nH]1,inactive
16,CC1CCC23COC(=O)C2=CC(O)CC3C1(C)CCC1=CC(=O)OC1O (configuration not stated),inactive
